8 compounds from PubChem BioAssay (NCI) can be followed below.

Holding throughout (experiment): NCI-60 one-dose screen, 48 h (100 = growth as untreated, 0 = no growth, -100 = all killed)
In one experiment the test system is NCI-H226 lung. The note with it: 10 µM.
Another experiment concerns HOP-62 NSCLC. The note with it: 10 µM.
In the next experiment the test system is NCI-H460 lung. The note with it: 10 µM.
Another experiment has as its system A549/ATCC NSCLC. The note with it: 10 µM.
Another experiment deals with COLO 205 colon. Conditions: 10 µM.
For a further experiment, the system named is DU-145 prostate. The note with it: 10 µM.
The test system of the next experiment is K-562 leukemia. The note with it: 10 µM.
The next experiment deals with SF-539 CNS. The note with it: 10 µM.
The next experiment deals with M14 melanoma. The note with it: 10 µM.
In another experiment the test system is HCT-15 colon. Conditions: 10 µM.
A further experiment has as its system HT29 colon. Conditions: 10 µM.
The subject of a further experiment is SNB-75 CNS. The note with it: 10 µM.
The subject of another experiment is SNB-19 CNS. Conditions: 10 µM.
For the next experiment, the system named is U251 CNS. The note with it: 10 µM.
In another experiment the test system is PC-3 prostate. Conditions: 10 µM.
A further experiment has as its system LOX IMVI melanoma. Conditions: 10 µM.
In the next experiment the test system is MOLT-4 leukemia. Conditions: 10 µM.
For a further experiment, the system named is RPMI-8226 leukemia. The note with it: 10 µM.
The next experiment has as its system SK-OV-3 ovarian. Conditions: 10 µM.
In a further experiment the test system is MDA-MB-468 breast. The note with it: 10 µM unless noted.

About 83,000 compounds went through this panel and 20% of them were active in at least one assay; those are over-represented in the sample as a whole.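 96-well plates, one dose, 48 hours. Percent growth reported; active if below 10.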 A number with no mark means an inactive call. The source made the active and inactive calls.

On to `COc1cc(Nc2nc(O)c(/C=C3\C=Nc4ccccc43)s2)cc(OC)c1OC`, for which the growth with NCI-H226 lung was -46.5% (active); with HOP-62 NSCLC it was -65.9% (active); in the experiment on NCI-H460 lung it was -77.6% (active); with A549/ATCC NSCLC, -69.4% (active); in the experiment on COLO 205 colon it was -5.44% (active); in the experiment on DU-145 prostate, -57.6% (active). Besides, the growth in the experiment with K-562 leukemia is 3.33% (active); in the experiment on SF-539 CNS it was -85.3% (active); in the experiment on M14 melanoma it was -18.7% (active); with HCT-15 colon, -0.515% (active); in the experiment with HT29 colon it was -50.7% (active); in the experiment with SNB-75 CNS, -63.8% (active). Besides, the growth with SNB-19 CNS is -39.4% (active); in the experiment with U251 CNS it was -79.8% (active); in the experiment with PC-3 prostate it was -71.9% (active); in the experiment with LOX IMVI melanoma it was -61.5% (active); in the experiment on MOLT-4 leukemia it was 2.95% (active); in the experiment on RPMI-8226 leukemia it was -25.1% (active). The figures for the growth in the experiment with SK-OV-3 ovarian and in the experiment on MDA-MB-468 breast were -59.3% (active) and -19.9% (active), respectively.

As to `COC(=O)CNC(=O)COc1c(OC)c(OC)cc2oc(-c3cccc(C(=O)Nc4ccc(Cl)cc4)c3)cc(=O)c12`, the growth was -51.4% (active) in the experiment with NCI-H226 lung; -34.4% (active) in the experiment with HOP-62 NSCLC; 12.6% in the experiment with NCI-H460 lung; 75.4% in the experiment on A549/ATCC NSCLC; 31% with COLO 205 colon; 33.6% in the experiment with DU-145 prostate. Also, the growth in the experiment on K-562 leukemia is 50%; in the experiment with SF-539 CNS it was 16%; with M14 melanoma, 7.29% (active); in the experiment on HCT-15 colon, 67.7%; in the experiment on HT29 colon, 58.4%; with SNB-75 CNS it was 85.1%. Also, the growth in the experiment with SNB-19 CNS was 25.9%; in the experiment with U251 CNS it was 11.7%; in the experiment on PC-3 prostate, 34.7%; in the experiment with LOX IMVI melanoma it was -33.2% (active); in the experiment with MOLT-4 leukemia it was 88.6%; in the experiment on RPMI-8226 leukemia it was 53.7%. Moreover, the growth in the experiment with SK-OV-3 ovarian was 82.2%; in the experiment on MDA-MB-468 breast, 94.6%.

Take `COc1ccc(C2c3sc4ccc(C)cc4c3Oc3nc(N)nc(N)c32)cc1` (stereo not given): the growth in the experiment with NCI-H226 lung was 78.5%; in the experiment with HOP-62 NSCLC it was 79.4%; in the experiment on NCI-H460 lung, 88.8%; in the experiment on A549/ATCC NSCLC, 92.2%; in the experiment with COLO 205 colon, 93.7%; in the experiment with DU-145 prostate it was 102%. Also, the growth was 50.9% with K-562 leukemia; 69.6% in the experiment on SF-539 CNS; 74.8% with M14 melanoma; 59.9% in the experiment with HCT-15 colon; 99.1% in the experiment with HT29 colon; 70.9% in the experiment with SNB-75 CNS. For the same compound, the growth in the experiment on SNB-19 CNS is 84.5%; with U251 CNS, 83.1%; in the experiment on PC-3 prostate it was 79.8%; in the experiment with LOX IMVI melanoma it was 80.8%; with MOLT-4 leukemia, 89.9%; in the experiment with RPMI-8226 leukemia it was 83.6%. For the same compound, the growth is 89.3% in the experiment on SK-OV-3 ovarian and 79.8% with MDA-MB-468 breast.

As to `O=C(CN1CCN(c2ncnc3c2cnn3-c2ccccc2)CC1)Nc1ccc(Cl)cc1`, the growth is 67.5% in the experiment on NCI-H226 lung; 85.7% in the experiment on HOP-62 NSCLC; 53.3% in the experiment with NCI-H460 lung; 67% in the experiment with A549/ATCC NSCLC; 56.7% in the experiment on COLO 205 colon; 57.5% in the experiment on DU-145 prostate. Further, the growth with K-562 leukemia is 42.4%; with SF-539 CNS, 76.1%; with M14 melanoma it was 59.4%; with HCT-15 colon, 45%; in the experiment with HT29 colon, 63.4%; in the experiment on SNB-75 CNS, 69.7%. Also, the growth in the experiment with SNB-19 CNS was 66.5%; in the experiment on U251 CNS, 66.7%; in the experiment on PC-3 prostate, 38.8%; in the experiment with LOX IMVI melanoma, 39.9%; in the experiment on MOLT-4 leukemia, 7.06% (active); in the experiment on RPMI-8226 leukemia it was 44.4%. In addition, the growth with SK-OV-3 ovarian is 79.2%; in the experiment on MDA-MB-468 breast it was 42.5%.

Regarding `O=[N+]([O-])c1cccc(-c2nnc3c(/C=C/c4ccccc4O)nc4ccccc4n23)c1`, the growth in the experiment with NCI-H226 lung is 33.1%; in the experiment with HOP-62 NSCLC it was 52.8%; in the experiment with NCI-H460 lung it was 28.8%; in the experiment with A549/ATCC NSCLC, 57.8%; with COLO 205 colon it was 41.3%; in the experiment with DU-145 prostate it was 63%. The growth in the experiment with K-562 leukemia was 24.1%; with SF-539 CNS, 46.2%; with M14 melanoma it was 29.8%; in the experiment with HCT-15 colon it was 52.5%; in the experiment on HT29 colon it was 48.6%; with SNB-75 CNS, 102%. The growth was 87% in the experiment on SNB-19 CNS; 76.7% in the experiment with U251 CNS; 52.2% with PC-3 prostate; 56.1% in the experiment with LOX IMVI melanoma; 38.7% in the experiment on MOLT-4 leukemia; 54.9% with RPMI-8226 leukemia. Also, the growth in the experiment on SK-OV-3 ovarian was 75.7%; in the experiment on MDA-MB-468 breast it was 52%.

As for `Cc1ccc(S(=O)(=O)N2CCN(S(=O)(=O)c3oc(-c4ccccc4)nc3C#N)CC2)cc1`, the growth is 69.2% in the experiment with NCI-H226 lung; 100% in the experiment with HOP-62 NSCLC; 76.2% in the experiment on NCI-H460 lung; 74.7% in the experiment on A549/ATCC NSCLC; 92.3% with COLO 205 colon; 85.6% in the experiment on DU-145 prostate. For the same compound, the growth in the experiment with K-562 leukemia was 66.1%; in the experiment on SF-539 CNS, 101%; in the experiment with M14 melanoma it was 84.8%; with HCT-15 colon, 82.5%; in the experiment on HT29 colon it was 80.2%; with SNB-75 CNS, 92.6%. The growth with SNB-19 CNS is 78.6%; in the experiment with U251 CNS it was 84.4%; in the experiment on PC-3 prostate it was 75%; in the experiment on LOX IMVI melanoma, 8.41% (active); in the experiment with MOLT-4 leukemia, 56.8%; in the experiment with RPMI-8226 leukemia, 74.7%. Further, the values for the growth with SK-OV-3 ovarian and with MDA-MB-468 breast were 87.9% and 66.2%, respectively.

With `Cc1ccc(COc2ccc(NC(=O)Nc3ccc(Cl)c(C(F)(F)F)c3)cc2)cc1`, the growth in the experiment with NCI-H226 lung is 75.7%; with HOP-62 NSCLC, 97.9%; in the experiment on NCI-H460 lung it was 59.5%; with A549/ATCC NSCLC, 64.7%; in the experiment on COLO 205 colon, 76.8%; in the experiment on DU-145 prostate, 81.5%. The growth with K-562 leukemia was 66.7%; in the experiment on SF-539 CNS, 78.7%; in the experiment with M14 melanoma, 93.4%; in the experiment on HCT-15 colon, 52.2%; in the experiment on HT29 colon, 80.6%; in the experiment with SNB-75 CNS, 72.4%. Moreover, the growth in the experiment with SNB-19 CNS is 75.8%; in the experiment on U251 CNS, 69.8%; in the experiment on PC-3 prostate it was 38.4%; in the experiment with LOX IMVI melanoma, 15.6%; in the experiment on MOLT-4 leukemia, 73.5%; with RPMI-8226 leukemia it was 39.5%. Also, the growth was 97.1% with SK-OV-3 ovarian and -14.4% (active) in the experiment on MDA-MB-468 breast.

On to `CCOc1ccc(/C=N/NC(=O)Cn2nc(Cc3ccc(OC)cc3)c3onc(C)c3c2=O)cc1`, for which the growth in the experiment with NCI-H226 lung is 6.7% (active); in the experiment on HOP-62 NSCLC, 7.48% (active); with NCI-H460 lung, -7.59% (active); in the experiment with A549/ATCC NSCLC, 0.727% (active); in the experiment on COLO 205 colon, 50.4%; in the experiment with DU-145 prostate, 14.4%. The growth is 44.7% with K-562 leukemia; -32.6% (active) in the experiment with SF-539 CNS; 39% in the experiment on M14 melanoma; 49.9% with HCT-15 colon; 16.6% in the experiment on HT29 colon; -39.9% (active) with SNB-75 CNS. Moreover, the growth with SNB-19 CNS is 29%; in the experiment on U251 CNS, 4.53% (active); in the experiment with PC-3 prostate it was 18.3%; in the experiment with LOX IMVI melanoma, 4.69% (active); in the experiment on MOLT-4 leukemia it was 58.3%; in the experiment on RPMI-8226 leukemia it was 67.9%. In addition, the growth in the experiment on SK-OV-3 ovarian was -26.6% (active); in the experiment with MDA-MB-468 breast, 40.4%.
